Measurements as given in PubChem BioAssay AID1159580 (chemical genetic matrix, 2015).
Several values for one entry are separate records, joined by “and”; a condition that tells them apart may be missing. Equal entries are not always repeated. About 2,000 (36%) of roughly 5,500 compounds were called active. Not shown: some 18% with an inconclusive outcome. The list shows a part of the results. Unmarked numbers belong to inactive results. Cut-off read from the data, not from the text of the source: active = normalized growth mostly below about 0.91 (no sharp cut-off); inconclusive = no clear call, values can overlap the other calls; inactive = mostly above about 0.92.

Experiment: chemical genetic growth profiling, strain panel (AID 1159580);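 note: tested at 20 µM; growth read once vehicle control cultures reached saturation at 30 °C; 1 = growth at the plate median or of vehicle wells; lower values mean less growth of the strain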
Conditions: S. cerevisiae deletion strains, growth OD

## C=C1C(C2(C)C=CC(=O)C(C)(C)C2CC(=O)OC)CC[C@@]2(C)[C@H](c3ccoc3)OC(=O)C3OC132 (stereo not given in full)
Locus YAL021C, strain ccr4, active compounds read low
  normalized growth: 1.02
Locus YAL026C, strain drs2, active compounds read low
  normalized growth: 0.97
Locus YAL030W, strain snc1, active compounds read low
  normalized growth: 0.996
Locus YBL061C, strain skt5, active compounds read low
  normalized growth: 0.988
Locus YBR009C, strain hhf1, active compounds read low
  normalized growth: 1
Locus YBR021W, strain FUR4, active compounds read low
  normalized growth: 1.03
Locus YBR023C, strain chs3, active compounds read low
  normalized growth: 1
Locus YBR171W, strain sec66, active compounds read low
  normalized growth: 0.954
Locus YBR229C, strain ROT2, active compounds read low
  normalized growth: 0.957
Locus YBR231C, strain swc5, active compounds read low
  normalized growth: 0.976
Locus YBR279W, strain paf1, active compounds read low
  normalized growth: 0.999
Locus YCL011C, strain gbp2, active compounds read low
  normalized growth: 1
Locus YCL016C, strain dcc1, active compounds read low
  normalized growth: 1.03
Locus YCL029C, strain bik1, active compounds read low
  normalized growth: 0.977
Locus YCL061C, strain MRC1, active compounds read low
  normalized growth: 0.997
Locus YCL069W, strain vba3, active compounds read low
  normalized growth: 0.986
Locus YCR088W, strain abp1, active compounds read low
  normalized growth: 0.991
Locus YDL005C, strain med2, active compounds read low
  normalized growth: 0.997
Locus YDL035C, strain GPR1, active compounds read low
  normalized growth: 0.978
Locus YDL040C, strain nat1, active compounds read low
  normalized growth: 0.992
Locus YDL074C, strain BRE1, active compounds read low
  normalized growth: 0.969
Locus YDL101C, strain DUN1, active compounds read low
  normalized growth: 0.987
Locus YDL185W, strain tfp1, active compounds read low
  normalized growth: 0.956
Locus YDL192W, strain arf1, active compounds read low
  normalized growth: 0.985
Locus YDR001C, strain nth1, active compounds read low
  normalized growth: 0.992
Locus YDR069C, strain doa4, active compounds read low
  normalized growth: 0.966
Locus YDR101C, strain arx1, active compounds read low
  normalized growth: 0.97
Locus YDR137W, strain rgp1, active compounds read low
  normalized growth: 0.976
Locus YDR159W, strain sac3, active compounds read low
  normalized growth: 0.962
Locus YDR162C, strain NBP2, active compounds read low
  normalized growth: 0.982
Locus YDR195W, strain ref2
  normalized growth: 0.976
Locus YDR297W, strain sur2, active compounds read low
  normalized growth: 0.996
Locus YDR318W, strain mcm21, active compounds read low
  normalized growth: 0.99
Locus YDR334W, strain swr1, active compounds read low
  normalized growth: 0.966
Locus YDR335W, strain msn5, active compounds read low
  normalized growth: 1
Locus YDR388W, active compounds read low
  normalized growth: 0.977
Locus YDR392W, strain spt3, active compounds read low
  normalized growth: 0.942
Locus YDR502C, strain sam2, active compounds read low
  normalized growth: 0.979
Locus YEL003W, strain gim4, active compounds read low
  normalized growth: 0.983
Locus YEL037C, strain rad23, active compounds read low
  normalized growth: 0.989
Locus YEL061C, strain CIN8 (second series), active compounds read low
  normalized growth: 0.982
Locus YEL061C, strain CIN8, active compounds read low
  normalized growth: 0.995
Locus YER015W, strain faa2, active compounds read low
  normalized growth: 0.996
Locus YER016W, strain bim1, active compounds read low
  normalized growth: 0.989
Locus YER110C, active compounds read low
  normalized growth: 0.981
Locus YER111C, strain swi4, active compounds read low
  normalized growth: 0.972
Locus YER155C, strain BEM2 (second series), active compounds read low
  normalized growth: 1.01
Locus YER155C, strain BEM2, active compounds read low
  normalized growth: 0.995
Locus YER167W, strain BCK2, active compounds read low
  normalized growth: 0.985
Locus YFR010W, strain ubp6, active compounds read low
  normalized growth: 0.971
Locus YGL078C, strain dbp3, active compounds read low
  normalized growth: 0.978
Locus YGL086W, strain mad1, active compounds read low
  normalized growth: 1.01
Locus YGL167C, strain pmr1, active compounds read low
  normalized growth: 0.989
Locus YGL173C, strain kem1, active compounds read low
  normalized growth: 0.968
Locus YGL227W, strain vid30, active compounds read low
  normalized growth: 0.999
Locus YGL240W, strain doc1, active compounds read low
  normalized growth: 0.999
Locus YGL248W, strain PDE1, active compounds read low
  normalized growth: 0.995
Locus YGL253W, strain hxk2, active compounds read low
  normalized growth: 0.91 (active)
Locus YGR135W, strain pre9, active compounds read low
  normalized growth: 1.02
Locus YGR229C, strain SMI1, active compounds read low
  normalized growth: 0.998
Locus YGR252W, strain gcn5, active compounds read low
  normalized growth: 0.984
Locus YHR013C, strain ard1, active compounds read low
  normalized growth: 0.993
Locus YHR027C, strain rpn1, active compounds read low
  normalized growth: 0.972
Locus YHR030C, strain SLT2, active compounds read low
  normalized growth: 0.991 and 0.976
Locus YHR079C, strain IRE1 (second series), active compounds read low
  normalized growth: 0.975
Locus YHR079C, strain IRE1, active compounds read low
  normalized growth: 0.978
Locus YHR094C, strain hxt1, active compounds read low
  normalized growth: 0.976
Locus YHR129C, strain ARP1, active compounds read low
  normalized growth: 0.992
Locus YHR142W, strain chs7, active compounds read low
  normalized growth: 1.02
Locus YHR200W, strain rpn10, active compounds read low
  normalized growth: 0.968
Locus YIL066C, strain RNR3, active compounds read low
  normalized growth: 0.974
Locus YIL073C, strain SPO22, active compounds read low
  normalized growth: 0.994
Locus YIL125W, strain kgd1, active compounds read low
  normalized growth: 0.978
Locus YIR030C, strain dcg1, active compounds read low
  normalized growth: 0.977
Locus YJL092W, strain hpr5, active compounds read low
  normalized growth: 0.973
Locus YJL095W, strain BCK1 (second series), active compounds read low
  normalized growth: 0.979
Locus YJL095W, strain BCK1, active compounds read low
  normalized growth: 1 and 0.987
Locus YJL115W, strain asf1, active compounds read low
  normalized growth: 0.98
Locus YJL129C, strain trk1, active compounds read low
  normalized growth: 0.961
Locus YJL134W, strain LCB3, active compounds read low
  normalized growth: 0.983
Locus YJL154C, strain vps35, active compounds read low
  normalized growth: 1.01
Locus YJL164C, strain tpk1, active compounds read low
  normalized growth: 1.03
Locus YJL166W, strain qcr8, active compounds read low
  normalized growth: 1
Locus YJL168C, strain set2, active compounds read low
  normalized growth: 0.994
Locus YJL187C, strain SWE1 (second series), active compounds read low
  normalized growth: 0.989
Locus YJR066W, strain TOR1, active compounds read low
  normalized growth: 0.932
Locus YJR075W, strain HOC1, active compounds read low
  normalized growth: 0.98
Locus YKL009W, strain mrt4, active compounds read low
  normalized growth: 0.986
Locus YKL068W, active compounds read low
  normalized growth: 0.989
Locus YKL085W, strain MDH1 (second series), active compounds read low
  normalized growth: 1
Locus YKL085W, strain MDH1, active compounds read low
  normalized growth: 1
Locus YKL160W, strain elf1, active compounds read low
  normalized growth: 1.05
Locus YKR001C, strain vps1, active compounds read low
  normalized growth: 0.992
Locus YKR026C, strain gcn3, active compounds read low
  normalized growth: 0.981
Locus YKR091W, strain srl3, active compounds read low
  normalized growth: 0.996
Locus YLL001W, strain dnm1, active compounds read low
  normalized growth: 0.967
Locus YLL026W, active compounds read low
  normalized growth: 0.984
Locus YLL041C, strain sdh2, active compounds read low
  normalized growth: 0.975
Locus YLR027C, strain aat2, active compounds read low
  normalized growth: 0.978
Locus YLR039C, strain RIC1, active compounds read low
  normalized growth: 0.92
Locus YLR058C, strain SHM2, active compounds read low
  normalized growth: 0.979
Locus YLR102C, strain apc9, active compounds read low
  normalized growth: 0.983
Locus YLR113W, strain HOG1, active compounds read low
  normalized growth: 0.991
Locus YLR221C, strain rsa3, active compounds read low
  normalized growth: 0.978
Locus YLR258W, strain gsy2, active compounds read low
  normalized growth: 1.02
Locus YLR262C, strain YPT6 (second series), active compounds read low
  normalized growth: 0.983
Locus YLR262C, strain YPT6, active compounds read low
  normalized growth: 0.933
Locus YLR268W, strain sec22, active compounds read low
  normalized growth: 0.959
Locus YLR320W, strain mms22, active compounds read low
  normalized growth: 1
Locus YLR342W, strain FKS1, active compounds read low
  normalized growth: 0.993
Locus YLR357W, strain rsc2, active compounds read low
  normalized growth: 0.978
Locus YLR370C, strain arc18, active compounds read low
  normalized growth: 0.963
Locus YLR371W, strain rom2, active compounds read low
  normalized growth: 0.972
Locus YLR384C, strain iki3, active compounds read low
  normalized growth: 1
Locus YLR418C, strain cdc73, active compounds read low
  normalized growth: 0.994
Locus YML016C, strain PPZ1, active compounds read low
  normalized growth: 0.978
Locus YML032C, strain rad52, active compounds read low
  normalized growth: 0.965
Locus YML120C, strain ndi1, active compounds read low
  normalized growth: 1.02
Locus YML124C, strain tub3, active compounds read low
  normalized growth: 0.988
Locus YMR058W, strain fet3, active compounds read low
  normalized growth: 0.994
Locus YMR078C, strain ctf18, active compounds read low
  normalized growth: 0.961
Locus YMR125W, strain sto1, active compounds read low
  normalized growth: 0.992
Locus YMR129W, active compounds read low
  normalized growth: 0.99
Locus YMR205C, strain PFK2, active compounds read low
  normalized growth: 1
Locus YMR223W, strain ubp8, active compounds read low
  normalized growth: 0.993
Locus YMR231W, strain pep5, active compounds read low
  normalized growth: 0.973
Locus YMR263W, strain SAP30, active compounds read low
  normalized growth: 0.972
Locus YMR307W, strain GAS1, active compounds read low
  normalized growth: 1.16
Locus YNL067W, strain RPL9B, active compounds read low
  normalized growth: 0.992
Locus YNL071W, strain lat1, active compounds read low
  normalized growth: 0.999
Locus YNL153C, strain GIM3, active compounds read low
  normalized growth: 0.982
Locus YNL183C, strain NPR1, active compounds read low
  normalized growth: 0.968
Locus YNL209W, strain ssb2, active compounds read low
  normalized growth: 1
Locus YNL233W, strain BNI4, active compounds read low
  normalized growth: 1.02
Locus YNL248C, strain rpa49, active compounds read low
  normalized growth: 0.938
Locus YNL250W, strain rad50, active compounds read low
  normalized growth: 0.972
Locus YNL271C, strain bni1, active compounds read low
  normalized growth: 0.976
Locus YNL298W, strain CLA4, active compounds read low
  normalized growth: 0.976
Locus YNL307C, strain MCK1, active compounds read low
  normalized growth: 0.982
Locus YNL322C, strain KRE1 (second series), active compounds read low
  normalized growth: 0.992
Locus YNR049C, strain mso1, active compounds read low
  normalized growth: 0.988
Locus YNR052C, strain pop2, active compounds read low
  normalized growth: 0.984
Locus YOL012C, strain htz1
  normalized growth: 1.19
Locus YOL147C, strain pex11, active compounds read low
  normalized growth: 0.979
Locus YOR001W, strain rrp6, active compounds read low
  normalized growth: 0.936
Locus YOR061W, strain CKA2, active compounds read low
  normalized growth: 0.956
Locus YOR069W, strain VPS5, active compounds read low
  normalized growth: 0.994
Locus YOR070C, strain gyp1, active compounds read low
  normalized growth: 0.993
Locus YOR080W, strain dia2, active compounds read low
  normalized growth: 0.976
Locus YOR083W, strain WHI5, active compounds read low
  normalized growth: 1.06
Locus YOR106W, strain vam3, active compounds read low
  normalized growth: 1.06
Locus YOR136W, strain idh2, active compounds read low
  normalized growth: 0.976
Locus YOR144C, strain elg1, active compounds read low
  normalized growth: 0.98
Locus YOR184W, strain ser1, active compounds read low
  normalized growth: 0.953
Locus YOR231W, strain MKK1, active compounds read low
  normalized growth: 0.996
Locus YOR265W, strain rbl2, active compounds read low
  normalized growth: 0.991
Locus YOR270C, strain vph1, active compounds read low
  normalized growth: 0.87
Locus YOR290C, strain snf2, active compounds read low
  normalized growth: 1.05
Locus YOR316C, strain cot1, active compounds read low
  normalized growth: 0.981
Locus YPL051W, strain arl3, active compounds read low
  normalized growth: 0.959
Locus YPL078C, strain atp4, active compounds read low
  normalized growth: 1.05
Locus YPL106C, strain sse1, active compounds read low
  normalized growth: 1.04
Locus YPL240C, strain hsp82, active compounds read low
  normalized growth: 0.976
Locus YPL241C, strain CIN2, active compounds read low
  normalized growth: 0.986
Locus YPL256C, strain CLN2, active compounds read low
  normalized growth: 0.995
Locus YPR119W, strain clb2, active compounds read low
  normalized growth: 0.98
Locus YPR141C, strain kar3, active compounds read low
  normalized growth: 0.985
Locus YPR163C, strain tif3, active compounds read low
  normalized growth: 0.983
Locus YPR167C, strain met16, active compounds read low
  normalized growth: 0.983
Strain wtn01, active compounds read low
  normalized growth: 0.956
